Activity calls are given as the source filed them.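 The calls were made as follows: active = cell survival after UV exposure 2 SD above solvent-only control wells at 10 µM, confirmed on one or two repeats; inactive = the rest.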
Test: cell survival after pyrene fatty acid photosensitization – ZR-82 cells, Analyticon library, screen 2, phospholipid biosynthesis inhibitor project, primary screen (AID 1347383);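 also: survival reflects blocked phospholipid synthesis cutting uptake of the phototoxic fatty acid; compound and fatty acid exposure 3 h then viability read next day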
Conditions: ZR-82 CHO cells, pyrene-fatty acid UV killing, CellTiter Blue; at 10 µM; peroxisome-deficient CHO-K1 variant; with DGAT-1, DGAT-2 and ACAT inhibitors

Question: With COC1OC(OC)C(O)(CC/C=C(\C)CC/C=C(\C)C(=O)O)C1O (centres undefined) as the compound, how does the outcome read?
Answer: inactive

Question: Which outcome does the source give for CCC/C=C/C=C/C1C[C@@H](O)[C@@H](O)C(=O)[C@H]1CO (some centres undefined) here?
Answer: inactive

Question: For O=c1c(O)c(-c2c(O)cccc2O)oc2cc(O)cc(O)c12, which outcome is on record?
Answer: inactive

Question: For C[C@H](O)c1nc2ccccc2c(=O)[nH]1, which outcome is on record?
Answer: inactive

Question: For COc1cc(O)cc(O)c1C(=O)c1ccc(O)c(O)c1, which outcome is on record?
Answer: inactive

Question: Which outcome does the source give for CC1=CC2=C(C=O)C(=O)[C@](C)(O)[C@@H](O)C2=CO1 here?
Answer: inactive

Question: Which outcome does the source give for C=C(C(=O)O)C(CCCCCC)C(=O)O (centres undefined) here?
Answer: inactive

Question: Which outcome does the source give for COc1c2ccoc2c(OC)c2oc(=O)ccc12 here?
Answer: inactive

Question: With COC12CC3C(C(C)C1=CC(=O)O2)C(O)C(OC(=O)/C=C/c1ccccc1)C1(O)C(C)(C)CCCC31C (centres undefined) as the compound, how does the outcome read?
Answer: inactive

Question: For C/C=C/C1C=CC(O)C(O)C1C(O)C(C)=O (centres undefined), which outcome is on record?
Answer: inactive

Question: With COc1cc(CCC(=O)O)cc(OC)c1OC as the compound, how does the outcome read?
Answer: inactive

Question: For CCC1CN2CCc3cc(OC)c(OC)cc3C2CC1CC1NCCc2cc(OC)c(OC)cc21 (centres undefined), which outcome is on record?
Answer: inactive

Question: With CC1NC(=O)c2ccccc2NC1=O (centres undefined) as the compound, how does the outcome read?
Answer: inactive

Question: For COc1cc(C(=O)/C(C)=C(\C)C(=O)c2ccc(O)c(OC)c2)ccc1O, which outcome is on record?
Answer: inactive

Question: For CCCCCC1=C(CO)C(O)C(O)CC1=O (centres undefined), which outcome is on record?
Answer: inactive

Question: For NC(=O)c1c[nH]c(Cc2ccccc2)cc1=O, which outcome is on record?
Answer: inactive

Question: With C[C@]1(C=O)[C@H]2CC[C@]3(C)O[C@@]14C(=O)c1cc(O)ccc1C(=O)C4=C[C@@H]23 as the compound, how does the outcome read?
Answer: inactive

Question: With C=C1C(=O)O[C@@H]2C=C(C)[C@@H]3CC[C@@](C)(O)[C@@H]3C[C@H]12 as the compound, how does the outcome read?
Answer: inactive

Question: Which outcome does the source give for CC1=C(C)C(=O)OC(C(C)C2C(O)CC3C4C5OC5C5(O)CC=CC(=O)C5(C)C4CCC32C)C1 (centres undefined) here?
Answer: inactive

Question: Which outcome does the source give for CCC(C)C(=O)OC1CCCC2C=CC(C)C(CCC(O)CC(O)CC(=O)O)C21 (centres undefined) here?
Answer: inactive

Question: Which outcome does the source give for COc1cc(C[C@H]2C(=O)OC[C@@H]2Cc2ccc(OC)c(OC)c2)ccc1O here?
Answer: inactive

Question: For CCC(O)c1cccc(O)c1CN (centres undefined), which outcome is on record?
Answer: inactive

Question: For COc1ccc(-c2coc3cc(O[C@@H]4O[C@H](CO)[C@@H](O)[C@H](O)[C@H]4O)ccc3c2=O)cc1, which outcome is on record?
Answer: inactive

Question: With C/C=C/c1ccc2oc(-c3ccc(O)c(OC)c3)c(C)c2c1 as the compound, how does the outcome read?
Answer: inactive

Question: For COC(=O)C(CO)NC(=O)c1cccc(O)c1O (centres undefined), which outcome is on record?
Answer: inactive

Question: For O=C1CC(c2ccc(O)c(O)c2)Oc2cc(O)cc(O)c21 (centres undefined), which outcome is on record?
Answer: inactive

Question: With CCCCCC(O)CC(O)CC(=O)O (centres undefined) as the compound, how does the outcome read?
Answer: inactive

Question: For COC(=O)C12OC1CCC1C3(C)CC(C4=CC(=O)OC4O)OC(=O)C3CCC12C (centres undefined), which outcome is on record?
Answer: inactive

Question: For CC(=O)c1ccc(O[C@@H]2O[C@H](CO)[C@@H](O)[C@H](O)[C@H]2O)cc1, which outcome is on record?
Answer: inactive

Question: For O=C(O)CCC(=O)Cc1ccccc1, which outcome is on record?
Answer: inactive

Question: Which outcome does the source give for COc1ccc(C)c2c(O)c(CC=C(C)C)c(=O)oc12 here?
Answer: inactive

Question: For COc1cc(O)c2c(c1)C(=O)c1cc(C)cc(O)c1C2=O, which outcome is on record?
Answer: inactive

Question: With COc1cc(OC)c(C(O)C(C)O)cc1OC (centres undefined) as the compound, how does the outcome read?
Answer: inactive

Question: Which outcome does the source give for CC(C)c1ccc2c(c1)[C@H](O)CC1[C@@](C)(C(=O)O)CCC[C@]21C (some centres undefined) here?
Answer: inactive

Question: Which outcome does the source give for COc1cc(OC2O[C@H](CO)[C@@H](O)[C@H](O)[C@H]2O)c2c(=O)c(-c3ccc(O)cc3)coc2c1 (some centres undefined) here?
Answer: inactive

Question: Which outcome does the source give for C#CC(O)COc1ccc(C(=O)O)cc1 (centres undefined) here?
Answer: inactive

Question: For O=C(/C=C/c1ccc(O)c(O)c1)N[C@@H](Cc1ccc(O)c(O)c1)C(=O)O, which outcome is on record?
Answer: inactive

Question: For COc1ccc(CCc2cc(OC)cc(=O)o2)cc1, which outcome is on record?
Answer: inactive

Question: For O=c1ccc2ccc(O[C@@H]3O[C@H](CO)[C@@H](O)[C@H](O)[C@H]3O)cc2o1, which outcome is on record?
Answer: inactive

Reference: PubChem BioAssay AID1347383 (Zoeller Lab, School of Medicine, Boston University, 2020)
